Autophagy HCS: autophagy modulators in MEF cells, primary screen, imaging, high-content, MEF GFP-LC3; MEF GFP-LC3 puncta imaging; test concentration mostly 10 µM; calls only at 10 µM (by protocol); hit rate 0.98% among 190,000; AID 463193, 2010;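 active = percentage of spot-positive cells more than 3 SD above its plate mean, without a fluorescence outlier flag or 80% toxicity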
L major viab: Leishmania major promastigote growth inhibition, primary screen. inhibition, % at 10 µM. hit rate 9% among 200,000. Leishmania major promastigotes, resazurin fluorescence viability; in the data active = inhibition above about 50%;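 also: promastigotes grown with compound for 44 hours at 28 °C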
Insulin prom up: insulin promoter activators in MIN6 cells, imaging, high-content screening, mouse beta cells; hit rate 0.3% among 190,000; MIN6 insulin promoter-GFP reporter; stronger effect = higher value; z-score at 5 µM;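 active = z-score above 3 at 5 µM with at least 500 cells counted in the well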
INS promoter inh: inhibitors of insulin promoter-driven GFP, primary screen, imaging, TRM-6 cells (human fetal islet line), eGFP reporter, cell count; reporter expression induced with tamoxifen; inhibition, % at 2 µM; hit rate 0.9% among 130,000; AID 1273, 2008;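 active = inhibition above the mean plus 3 SD, with well images judged a real hit on visual review, cut at about 60% in these data, passing the limit was not always enough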
WT yeast gro inh: growth inhibition of WT strain, primary screen, mitochondrial fusion inhibitor project, WT and mutant strains, chemical genetic; hit rate 2.1% among 190,000; inhibition, % at 10 µM; mitochondrial fusion phenotypic screen; in the data active = inhibition above about 58%; tested in S. cerevisiae
Numbers stand for hits; i = inactive; ? = inconclusive; nt = no result shown; + = active, no number. Shown are actives, neighbours in structure and some others; about 11% of the full set was active somewhere.

SMILES	Autophagy HCS	L major viab	Insulin prom up	INS promoter inh	WT yeast gro inh
O=C(N/N=C\c1ccc(Sc2ccccn2)o1)c1cccc(Br)c1	i	i	i	nt	i
Cc1ccccc1NC(=S)N(Cc1ccccc1)Cc1cccnc1	i	86	i	nt	i
Cc1cc(N2CCC(C)CC2)nc(-n2nc(C)cc2C)n1	i	97	i	nt	67
Oc1cc(NCc2cccnc2)ccc1-c1nc2ccccc2o1	+	99.0	i	i	i
CCOc1ccc2oc(C(=O)NC3CCN(Cc4ccccc4)CC3)c(C)c2c1	i	83	i	i	i
Cn1cnnc1SCC(=O)c1ccc(O)c(O)c1	i	i	i	i	i
CCOc1cc(NC(=S)NCCOC)c(OCC)cc1NC(=O)c1ccco1	i	i	i	nt	i
CC(=O)c1ccc(Nc2ccc(-c3ccccc3C)nn2)cc1	i	i	i	nt	i
COc1cc(NC(=O)c2cccc(Cl)c2)c(OC)cc1NC(=O)CN1CCOCC1	i	85.0	i	nt	i
CCN(C(=O)c1ccc2c(Cl)c3c(nc2c1)CCC3)c1ccc(C)c(C)c1	i	i	i	i	94
COc1ccc(CN2CC(C(=O)NCCc3ccc(C)cc3)CC2=O)cc1 (stereo not drawn)	i	i	i	i	i
CCO[C@H]1OC(C(N)=O)=C[C@@H](C)[C@@H]1CCCO	i	i	i	nt	i
COC(=O)c1c(C)[nH]c(C)c1C(C)=O	nt	nt	i	nt	nt
Cc1ccccc1-n1c(C)nnc1SCC(=O)NNC(=O)c1ccccc1	i	i	i	i	i
Cc1cccc(C)c1NC(=O)c1ccc(-c2ccc(Cl)cc2Cl)o1	i	91	i	i	i
O=C(/C(=C/c1ccc(Cl)cc1)c1nc2ccccc2[nH]1)c1cccs1	+	100.5	?	i	i
COCC(=O)Nc1ccccc1-c1ccccc1	i	i	i	i	i
Cc1ccc(S(=O)(=O)c2nc(Nc3nccs3)sc2Cl)cc1	i	i	i	nt	62
Clc1ccc(-c2csc(-c3cccnc3)n2)s1	nt	nt	i	nt	nt
O=C1/C(=C/c2cccc3ccccc23)CCCc2ccccc21	i	i	i	i	62.8
COc1cc(/C=N/NC(=O)CN2CCCCC2)ccc1OCc1ccc(Br)cc1	i	94.5	i	i	i
Cc1ccc(/C=C/C(=O)Nc2ccc([N+](=O)[O-])cc2)o1	i	i	?	i	i
OCCNC(=S)Nc1cccc(Cl)c1Cl	nt	nt	i	nt	nt
Cn1c(Cc2cccs2)nnc1SCC(=O)N1CCCc2ccccc21	i	i	nt	i	i
COc1ccc(CN2CCN(C3CCOCC3)CC2CCO)c(C)c1C (stereo not drawn)	i	81.1	i	nt	i
SMILES	Autophagy HCS	L major viab	Insulin prom up	INS promoter inh	WT yeast gro inh
CCCC(C)C(=O)Nc1nc(C)c(-c2csc(Nc3cc(Cl)ccc3C)n2)s1 (stereo not drawn)	i	90.6	i	nt	i
Brc1cccc(CNCCCN2CCOCC2)c1	i	i	i	i	i
CC1=C(C#N)CCC(=O)N1Cc1ccc(C)cc1	i	i	i	i	i
COc1ccc(Nc2cc(C(=O)N3CCc4ccccc4C3)c3ccccc3n2)c(OC)c1	i	56	i	nt	i
CN1CCN(C(=O)c2cnn3c(C(F)(F)F)cc(-c4ccc5c(c4)OCO5)nc23)CC1	i	84	i	nt	98
CCN(CC)c1ccc2cc(-c3nnc(-c4ccncc4)o3)c(=O)oc2c1	+	68	4.4	i	i
CN1CCN(CCCCOc2ccccc2C=O)CC1	i	99.6	i	nt	i
COc1cc2c3c(c1)/C(=C1/SC(NC(C)=O)=NC1=O)C(=O)N3C(C)(C)C=C2C	i	i	i	i	i
Cc1ccc(Nc2cc(C)nc(NCc3ccccc3)n2)cc1	i	100	i	nt	i
Cn1c(=O)oc2cc(S(=O)(=O)N3CCC(C(=O)NCc4ccc(F)cc4)CC3)ccc21	+	i	i	nt	i
CN(C)CCCNC(=O)c1ccc(-c2nc(-c3ccc(Cl)cc3)cs2)cc1	i	101	i	i	i
Fc1ccc(NC(=S)Nc2ccc(Br)cc2)cc1	i	i	i	i	i
COc1cc(/C=N/NC(=O)c2cccc(S(=O)(=O)N3CCOCC3)c2)cc(OC)c1O	i	i	nt	nt	i
CC(C)CNC(=O)c1cccc(NC(=O)C(C)C)c1	i	i	i	nt	i
CCOCCCNC(=O)/C(C#N)=C/c1ccc(-c2ccc(S(=O)(=O)N3CCOCC3)cc2)o1	i	i	i	i	i
CCCCN(CCCC)Cc1ccc(C(=O)NNC(=O)Nc2ccccc2)o1	+	i	i	i	i
CCOC(=O)c1c(N2C(=O)Nc3ccccc3N2O)sc2c1CCCCC2	i	i	i	i	i
COc1ccc(-n2c(Cc3cccn3C)nnc2SCC(=O)NCc2ccccc2Cl)cc1	+	i	i	nt	i
OC1CCCN(Cc2c3ccccc3cc3ccccc23)C1 (stereo not drawn)	i	78	i	i	i
Cn1nc(C(F)(F)F)c(C(=O)Nc2ccc(Cl)cc2)c1Cl	i	i	i	nt	i
CCc1nc(Sc2nnnn2-c2ccccc2)c2c3c(sc2n1)CCCC3	i	97.9	i	i	i
CC1(C)CC(=O)C2=C(C1)N(Cc1ccccc1)C(=O)C2(O)C(F)(F)F (stereo not drawn)	i	66	i	i	i
O=C(O)CNC(=S)N(Cc1ccccc1)Cc1cccs1	i	i	i	nt	i
O=C(O)CC12CC3CC(C1)CC(n1cncn1)(C3)C2	i	i	i	i	i
Cc1ccc(C(C(=O)NC(C)(C)C)N(Cc2cccnc2)C(=O)C(=O)NC2CCCCC2)o1 (stereo not drawn)	i	i	i	i	i
CCc1nc2ccc(C(=O)O)cc2nc1CC	i	50.5	i	i	i
Cc1ccc(-c2cc(C(F)(F)F)n3ncc(C(=O)N4CCN(C)CC4)c3n2)cc1	i	99	i	nt	i
O=C(NCCCn1ccnc1)c1cc2c(ccc3ccccc32)o1	i	i	i	i	i

Source: PubChem BioAssay
